From PubChem BioAssay (NCATS)
Unmarked numbers belong to inactive results. Results filed as inconclusive are left out. Where a call stands in place of a potency, no number is given. Calls of active or inactive are those of the source. Calls follow the shape of the dose curve; as a rule, active = well fitted curve in the direction sought with a large enough effect; inconclusive = small, poorly fitted or top-dose-only effect, or another doubt; inactive = no such curve, though single readings can be large; an effect the other way counts as inactive or inconclusive.

Key:
[1] = target: Glutathione peroxidase 1 (Homo sapiens) (UniProt P07203); test: Primary qHTS Assay for Inhibitors of Recombinant Selenoprotein Glutathione Peroxidase 1 (GPX1) (AID 1845191); also: nearly all actives have a fitted effect of over 65% in size
Procedure, shortened: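 GR-coupled assay: compounds preincubated 30 min at room temperature with GPX1, then reaction started with CHP; final 10 nM GPX1, 1 mM GSH, 0.5 mM CHP, 0.5 mM NADPH, 100 nM GR, 0.01% BSA, pH 7.5 Tris buffer. NADPH fluorescence (340/450 nm) read at 0 and 15 min.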

[2] = target: Phospholipid hydroperoxide glutathione peroxidase GPX4 (Homo sapiens) (UniProt P36969); test: Primary qHTS Assay for Inhibitors of Recombinant Selenoprotein Glutathione Peroxidase 4 (GPX4) (AID 1845192); also: nearly all actives have a fitted effect of over 65% in size; as to activity change, negative = inhibition: series mostly up to about 50 µM
Procedure, shortened: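 GR-coupled assay: recombinant GPX4 preincubated 30 min with compound at room temperature; final 200 nM GPX4, 1 mM GSH, 0.5 mM cumene hydroperoxide, 0.5 mM NADPH, 100 nM GR, 0.01% BSA, pH 7.5 Tris. NADPH fluorescence (340/450 nm) read at 0 and 15 min.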

[3] = target: Luciferin 4-monooxygenase (Photinus pyralis) (UniProt P08659); test: Primary firefly luciferase (FLuc) qHTS assay for identification of artifact compounds. (AID 1845220); also: nearly all actives have a fitted effect of over 60% in size; as to activity change, negative = inhibition: series mostly up to about 54 µM
Procedure, shortened: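 Titrated compounds were incubated 15 min at RT, protected from light, with luciferin and ATP at 10 uM; reaction started with 10 nM FLuc, luminescence imaged at 5 min, and concentration-response fitted by Hill equation.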

[4] = Primary fluorescence-based thiol-reactive (MSTI) qHTS assay for identification of artifact compounds. (AID 1845221); also: nearly all actives have a fitted effect of over 65% in size; also: potency is read from the fitted curve at half-maximal effect;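 as to activity change, negative = thiol reactive: series mostly up to about 54 µM; thiol-reactive compounds lower the probe fluorescence signal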
Procedure, shortened: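 One-hour, room-temperature, dark incubation of compound with 4 uM MSTI in PBS (pH 7.4, 2% DMSO) precedes a fluorescence read at 525 nm excitation, 598 nm emission; Hill-equation fitting yields concentration-response values.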

[5] = Primary redox qHTS assay for identification of artifact compounds. (AID 1845223)
Procedure, shortened: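 Amplex Red (25 uM) and HRP (250 mU/mL) in HBSS, with compounds for 15 min, then 250 uM DTT for 30 min, room temperature, dark. Fluorescence 525/598 nm read; normalized to DMSO and 10 uM DA3003; Hill fit.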

[6] = system: Nanoluciferase (engineered Oplophorus gracilirostris luciferase); test: Primary Nanoluciferase (NLuc) qHTS assay for identification of artifact compounds. (AID 1845222);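 also: NLuc secreted into diluted conditioned medium of S16 cells; series mostly up to about 54 µM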
Procedure, shortened: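 qHTS format, against NLuc in S16 cell-conditioned medium. Nano-Glo substrate 1:100 was added after 15 min at room temperature. Luminescence was taken after a further 5 min.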

Sequence of Glutathione peroxidase 1 (Homo sapiens) (P07203 whole entry, looked up): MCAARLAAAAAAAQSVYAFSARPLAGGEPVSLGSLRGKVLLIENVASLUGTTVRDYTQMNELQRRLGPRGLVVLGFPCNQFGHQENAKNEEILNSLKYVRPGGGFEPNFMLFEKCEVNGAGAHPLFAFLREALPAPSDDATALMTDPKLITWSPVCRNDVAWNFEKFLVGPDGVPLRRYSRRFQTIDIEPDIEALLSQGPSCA
Sequence of Phospholipid hydroperoxide glutathione peroxidase GPX4 (Homo sapiens) (P36969 whole entry, looked up): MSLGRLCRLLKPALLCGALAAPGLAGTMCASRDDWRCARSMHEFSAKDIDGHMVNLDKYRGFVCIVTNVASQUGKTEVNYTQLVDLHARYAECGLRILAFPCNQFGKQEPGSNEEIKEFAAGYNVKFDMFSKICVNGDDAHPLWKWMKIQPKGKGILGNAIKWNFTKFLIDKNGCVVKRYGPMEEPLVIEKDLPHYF

SMILES: C[C@]12CC[C@@H]3c4ccc(O)cc4CC[C@H]3[C@@H]1C[C@@H](O[C@@H]1O[C@H](C(=O)O)[C@@H](O)[C@H](O)[C@H]1O)[C@@H]2O
- Potency [1]: inactive
- Potency [2]: inactive
- Potency [3]: inactive
- Potency [4]: inactive
- Potency [5]: inactive

SMILES: O=C(Nc1ccc(N2CCC(C(=O)N3CCOCC3)CC2)cc1)c1cnc(Oc2ccccc2)nc1
- Potency [1]: inactive
- Potency [2]: inactive
- Potency [3]: inactive
- Potency [6]: inactive

SMILES: COc1ccccc1Oc1c(NS(=O)(=O)c2ccc(C)cn2)nc(-c2ccncc2)nc1OC
- Potency [1]: inactive
- Potency [2]: inactive
- Potency [3]: inactive
- Potency [4]: inactive
- Potency [5]: inactive

SMILES: CC1(C)CC[C@]2(C(=O)O[C@@H]3O[C@H](CO)[C@@H](O)[C@H](O)[C@H]3O)CC[C@]3(C)C(=CCC4[C@@]5(C)CC[C@H](O[C@@H]6O[C@H](C(=O)O)[C@@H](O[C@@H]7O[C@H](CO)[C@@H](O)[C@H](O)[C@H]7O)[C@H](O)[C@H]6O)C(C)(C)C5CC[C@]43C)C2C1 (stereo not given in full)
- Potency [1]: inactive
- Potency [2]: inactive
- outcome [3]: inactive [at 11.6 µM]
- activity change, negative = thiol reactive [4]: 348% [at 11.5 µM]
- activity, negative = inhibition [6]: 4.13% [at 11.6 µM]
- redox activity (% of DA3003) [5]: 3.95% [at 11.5 µM]

SMILES: C[C@H]1[C@H](C)CC[C@]2(C(=O)OC3OC(CO)C(O)C(O)C3O)CC[C@]3(C(=O)O)C(=CCC4[C@@]5(C)CC[C@H](O[C@@H]6O[C@@H](C)[C@H](OC7OC(CO)C(O)C(O)C7O)[C@@H](O)[C@H]6O)C(C)(C)C5CC[C@]43C)[C@H]12 (stereo not given in full)
- Potency [1]: inactive
- Potency [2]: inactive
- activity change, negative = inhibition [3]: -5.72% [at 11.6 µM]
- activity, negative = inhibition [6]: 1.44% [at 11.6 µM]

SMILES: CCC(C)C(=O)O[C@H]1[C@@H](O[C@H]2O[C@H](CO)[C@@H](O)[C@H](O)[C@H]2O)O[C@H](CO)[C@@H](O)[C@@H]1O (stereo not given in full)
- Potency [1]: inactive
- Potency [2]: inactive
- Potency [3]: inactive
- Potency [4]: inactive
- Potency [6]: inactive
- Potency [5]: inactive

SMILES: C/C=C(/C)C(=O)O[C@@H]1C[C@@H](OC(=O)/C(C)=C\C)[C@@]2(C)C3C(=O)C=C(C)C2C3C1(C)C
- Potency [1]: inactive
- Potency [2]: inactive
- Potency [3]: inactive
- Potency [4]: inactive
- Potency [6]: inactive
- Potency [5]: inactive

SMILES: CSCC1OC(n2cnc3c(N)ncnc32)C(O)C1O (stereo not given)
- Potency [1]: inactive
- Potency [2]: inactive
- Potency [3]: inactive
- Potency [4]: inactive
- Potency [6]: inactive
- Potency [5]: inactive

SMILES: C=C(C)C1Cc2c(ccc3c2OCC(c2ccc(O)cc2O)C3)O1 (stereo not given)
- Potency [1]: inactive
- Potency [2]: inactive
- Potency [3]: inactive
- Potency [4]: inactive
- Potency [6]: inactive
- Potency [5]: inactive

SMILES: C=C1C(OC(C)=O)CCC2(C)CC3(O)OC(=O)C(C)=C3CC12 (stereo not given)
- Potency [1]: inactive
- Potency [2]: inactive
- Potency [3]: inactive
- Potency [4]: inactive
- Potency [6]: inactive
- Potency [5]: inactive

SMILES: O=C(/C=C/c1ccccc1)OC[C@H]1O[C@@H](OC(=O)c2cc(O)c(O)c(O)c2)[C@H](O)[C@@H](O)[C@@H]1O
- Potency [1]: inactive
- Potency [2]: inactive
- Potency [3]: inactive
- Potency [4]: 327 nM (active)
- Potency [5]: inactive

SMILES: C[C@H]1[C@H](C)CC[C@]2(C(=O)O)CC[C@]3(C(=O)O)C(=CCC4[C@@]5(C)CC[C@H](O[C@@H]6O[C@@H](C)[C@H](O)[C@@H](O)[C@H]6O)C(C)(C)C5CC[C@]43C)[C@H]12 (stereo not given in full)
- Potency [1]: inactive
- Potency [2]: inactive
- Potency [3]: inactive
- Potency [4]: inactive
- Potency [6]: inactive
- Potency [5]: inactive

SMILES: O=C1C[C@@]2(C(=O)N1)C(=O)N(Cc1ccc(Br)cc1F)C(=O)c1cccn12
- Potency [1]: inactive
- Potency [2]: inactive
- Potency [3]: inactive
- Potency [4]: inactive
- Potency [5]: inactive

SMILES: CC1=C(CC/C(C)=C/C(=O)O)[C@@]2(C)CCCC(C)(C)C2CC1=O (stereo not given in full)
- Potency [1]: inactive
- Potency [2]: inactive
- Potency [3]: inactive
- Potency [4]: inactive
- Potency [6]: inactive
- Potency [5]: inactive

SMILES: COc1ccc(/C=C/C(=O)O[C@@H]2[C@@H](O)[C@@H](O)[C@H](O[C@H]3[C@@H]4C=CO[C@@H](O[C@@H]5O[C@H](CO)[C@@H](O)[C@H](O)[C@H]5O)[C@@H]4[C@@]4(CO)O[C@@H]34)O[C@H]2C)cc1
- Potency [1]: inactive
- Potency [2]: inactive
- Potency [3]: inactive
- Potency [6]: inactive

SMILES: CC1(C)CC2C3=CCC4[C@@]5(C)CC[C@H](OC6OCC(O)C(OC7OC(CO)C(O)C(O)C7O)C6O)C(C)(C)C5CC[C@@]4(C)[C@]3(C)C[C@H](O)[C@@]2(CO)[C@H](OC(=O)c2ccccc2)C1 (stereo not given in full)
- Potency [1]: inactive
- Potency [2]: inactive
- activity change, negative = inhibition [3]: -8.37% [at 11.6 µM]
- activity change, negative = thiol reactive [4]: 159% [at 11.5 µM]
- activity, negative = inhibition [6]: -2.24% [at 11.6 µM]
- redox activity (% of DA3003) [5]: -2.38% [at 11.5 µM]

SMILES: Cn1nccc1-c1ccccc1Oc1ccc(S(=O)(=O)Nc2nccs2)cc1C#N
- Potency [1]: inactive
- Potency [2]: inactive
- Potency [3]: inactive
- Potency [4]: inactive
- Potency [5]: inactive

SMILES: O=C(O)/C=C/c1ccc2occc2c1O[C@@H]1O[C@H](CO)[C@@H](O)[C@H](O)[C@H]1O
- Potency [1]: inactive
- Potency [2]: inactive
- Potency [3]: inactive
- Potency [6]: inactive
